# Screens as filed in PubChem BioAssay.
# In the library only some 11% were active in any assay of this set; here they are far more common.
# hNpr1 antagonist – antagonists of human natriuretic peptide receptor Npr1; P16066; HEK293 hNpr1 GloSensor cGMP, ANP-stimulated luminescence; Potency, µM (top dose mostly 46.3 µM), for the others: at the top dose activity change, negative = inhibition, usual class: inhibitors; hit rate 1.6% among 76,000; calls by dose curve; also: nearly all actives have a fitted effect of over 60% in size
#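 Compound pre-incubated 30 min at room temperature on GloSensor-loaded HEK293 cells stably carrying hNpr1 and the pGS-40F cGMP biosensor. Stimulation uses hNppA at 0.1 nM final; luminescence is taken at baseline and 20 min post-agonist.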
# 3T3 cytotox – kills NIH 3T3 cells. NIH 3T3 viability, CellTiter-Glo ATP luminescence, 48-72 h. Potency, µM (titrated, usually from 96.7 µM), for inactives: top-dose activity change, negative = cytotoxicity, actives largely listed as inhibitors. hit rate 4.3% among 94,000; also: nearly all actives have a fitted effect of over 55% in size
#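 Luminescent ATP readout (CellTiter-Glo, 10 min RT) after 48 or 72 hr compound exposure of NIH 3T3 cells seeded at 400 cells/well in 1536-well format; quantitative HTS.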
# HEK cytotox – HEK 293 cell cytotoxicity; HEK 293 viability, ATP luminescence (CellTiter-Glo), 48-72 h; hit rate 6.6% among 94,000; Potency, µM (top dose mostly 115 µM), for the others: at the highest dose activity change, negative = cytotoxicity, hits mostly inhibitors; also: nearly all actives have a fitted effect of over 60% in size
#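 CellTiter-Glo luminescence (cellular ATP) was read after 48 or 72 hr of compound exposure at 37 degree Celsius. Cells were HEK 293 plated at 250 cells/well.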
# FLuc inh – Photinus pyralis luciferase inhibition | P08659 | purified P. pyralis luciferase, luminescence, biochemical | Potency, µM (top dose mostly 115 µM), actives largely listed as inhibitors | hit rate 2.5% among 76,000; also: nearly all actives have a fitted effect of over 65% in size
#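 Purified P. pyralis luciferase (10nM final) in 50mM Tris acetate pH 7.5, 10mM Mg acetate, 0.01% Tween-20, 0.05% BSA with 10uM D-luciferin and 10uM ATP. Compounds titrated qHTS. Luminescence imaged on CCD.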
# Active calls of the source: *; i = inactive; ? = inconclusive; nt = no result given; [ ] = dose if it differs, or a comment. Unless noted, calls follow the shape of the dose curve; as a rule, active = well fitted curve in the direction sought with a large enough effect; inconclusive = small, poorly fitted or top-dose-only effect, or another doubt; inactive = no such curve, though single readings can be large; an effect the other way counts as inactive or inconclusive. % is scaled to controls: 0 for no effect and ±100 for the full control effect; potency is read from the fitted curve at half-maximal effect.
SMILES,hNpr1 antagonist,3T3 cytotox,HEK cytotox,FLuc inh
CCOC(=O)[C@H]1CN(C(=O)CCc2ccccc2)[C@]2(C)C(=O)N(CCOC)c3ccccc3[C@H]12,nt,-18.2%[46.1 µM],?,nt
COc1ccc(CC(=O)N2CCN(CCCn3nc4n(c3=O)CCCC4)CC2)cc1,nt,-16.1%,-6.8%,nt
O=S(=O)(NC[C@H]1C[C@@H]2CCN1C[C@@H]2CN1CCc2ccccc21)c1ccc(Cl)cc1,3.8%,28.2µM*,20µM*,i
COc1cccc(CC(=O)N2[C@H]3CC[C@@H]2c2cnc(C)nc2C3)c1,-0.5%,0.0%,2.7%,i
O=C(NC[C@H]1C[C@@H]2CCN1C[C@@H]2CN1CCN(c2ccc(F)cc2)CC1)Nc1ccsc1,0.6%,?,79.4µM*,i
COc1cc2c(cc1OC1CCCC1)NC(=O)C21CCN(c2ccc(C#N)cn2)CC1,-1.7%[70.6 µM],?,?,i
Cc1ccc(S(=O)(=O)NC[C@H]2C[C@@H]3CCN2C[C@@H]3CN2CCc3ccccc32)cc1,-8.7%[70.6 µM],44.7µM*,28.2µM*,i
c1cnc2nc(C3CCCNC3)[nH]c2c1 (stereo not given),18.4%[70.6 µM],-14.6%[174 µM],?,i
COc1cc2c(cc1OCC1CC1)NC(=O)C21CCN(C(=O)c2cccnc2)CC1,2.8%[70.6 µM],25.1µM*,-16.0%[172 µM],i
O=C(Cc1ccc(Cl)cc1)N1CCN(C2CCN(Cc3ccccn3)C2=O)CC1 (stereo not given),2.3%,-17.2%,-12.6%,i
CCCCOC(=O)N1C[C@H](C(=O)OCC)[C@H]2c3ccccc3N(CCOC)C(=O)[C@]21C,nt,-29.0%[46.1 µM],?,nt
COc1cc2c(cc1Oc1ccccc1)NC(=O)C21CCN(C(=O)c2cccnc2)CC1,-24.1%[70.6 µM],?,56.2µM*,i
COc1cccc(CC(=O)N2[C@H]3CC[C@@H]2c2cnc(-c4ccc(F)cc4)nc2C3)c1,5.2%,?,31.6µM*,i
Cc1nc(-c2ccco2)cc([C@H]2CN3CC[C@H]2C[C@@H]3CNC(=O)Cc2cccs2)n1,-7.2%[70.6 µM],?,?,i
O=S(=O)(NC[C@H]1C[C@@H]2CCN1C[C@@H]2CN1CCc2ccccc2C1)c1ccc(Cl)cc1,3.7%,22.4µM*,22.4µM*,i
Cc1ccc(S(=O)(=O)NC[C@H]2C[C@@H]3CCN2C[C@@H]3CN2CCN(c3ccccn3)CC2)cc1,-6.0%,-25.2%,-18.7%,i
Cc1ncc2c(n1)C[C@@H]1CC[C@H]2N1S(=O)(=O)c1c(C)noc1C,13.3%,i,-4.4%,i
COc1cc2c(cc1Oc1ccccc1)NC(=O)C21CCN(C(=O)c2scnc2C)CC1,-16.8%,?,44.7µM*,i
Cc1nc(-c2ccco2)cc([C@H]2CN3CC[C@H]2C[C@@H]3CNC2CCOCC2)n1,0.6%[70.6 µM],?,?,i
COc1cc2c(cc1OC1CCCC1)NC(=O)C21CCN(C(=O)c2cccc(O)c2)CC1,-22.1%[70.6 µM],?,79.4µM*,i
CC(C)CN1Cc2ccccc2-n2ccnc2C12CCN(C(=O)c1ccc(F)cc1)CC2,2.3%,i,?,i
Cc1ccc(-c2ccccc2CN2CCN(C(=O)Cc3ccccn3)CC2)cc1Cl,nt,25.1µM*,?,nt
COc1cc2c(cc1OC1CCCC1)NC(=O)C21CCN(C(C)=O)CC1,-6.4%[70.6 µM],?,-33.7%[172 µM],i
COc1ccc(CC(=O)N2[C@H]3CC[C@@H]2c2cnc(-c4ccc(F)cc4)nc2C3)cc1OC,-29.2%,-18.8%,79.4µM*,i
Cc1ccc(S(=O)(=O)NC[C@H]2C[C@@H]3CCN2C[C@@H]3CN2CCCCC2)cc1,4.4%[70.6 µM],-22.7%[174 µM],?,i
SMILES,hNpr1 antagonist,3T3 cytotox,HEK cytotox,FLuc inh
COCC(=O)N1CCC2(CC1)C(=O)Nc1cc(Oc3ccccc3)c(OC)cc12,-5.5%[70.6 µM],-25.6%[138 µM],?,i
COc1cc2c(cc1OC1CCCC1)NC(=O)C21CCN(C(=O)c2cccc(C#N)c2)CC1,-9.6%,22.4µM*,?,i
CN1C(=O)C2(CCN(Cc3cccnc3)C2)c2ccccc21 (stereo not given),9.0%[70.6 µM],-13.8%[138 µM],-9.1%[172 µM],i
CS(=O)(=O)NC[C@H]1C[C@@H]2CCN1C[C@@H]2CN1CCc2ccccc2C1,7.9%[70.6 µM],-21.8%[174 µM],-21.2%[172 µM],i
C=C[C@H]1CN2CC[C@H]1C[C@@H]2CNCc1ccc(OC(F)(F)F)cc1,-1.1%[70.6 µM],?,?,i
Cn1cc(CN2CCOC[C@H](O)C2)c2ccccc21,3.8%[70.6 µM],89.1µM*,63.1µM*,i
COc1ccc(C(=O)N2C[C@@H]3C[C@H](C2)c2c(-c4cccs4)ccc(=O)n2C3)cc1,2.1%[70.6 µM],-26.7%[174 µM],-6.7%[172 µM],i
